MEKK2 WT-MEK5: raises or lowers MEK5 binding to wildtype human MEKK2 PB1 domain. bead flow cytometry, Alexa488-MEK5 binding to MEKK2 WT; actives lie on both sides. AID 1531. actives 1.1% (n = 290,000). binding response (% of control), % at 10 µM. Q9Y2U5; in the data active = binding response below about 67% or above about 130%
CRFBP-R2 agonist: agonists of human CRF-binding protein/CRF-R2 receptor complex | HEK293 CRF-R2/CRF-BP, calcium dye fluorescence (FLIPR); percent of saturating CRF peptide response | activation, % at 13.2 µM | actives 0.46% (n = 350,000);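 active = activation of at least 50%, plus an integration ratio under a set limit after plate pattern correction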
MEKK3 PB1 HTS: raises or lowers MEK5 binding to the human MEKK3 PB1 domain | bead-based flow cytometry, Alexa488-MEK5 binding to MEKK3; actives lie on both sides; 0 = blocked by unlabeled MEK5, 100 = vehicle | AID 1529 | binding response (% of control), % at 10 µM | actives 1.4% (n = 290,000) | Q99759;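 active = binding response more than 3 SD above or below the average of its plate-row segment, actives on both sides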;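 note: Alexa488 bead fluorescence after subtracting the streptavidin-only scavenger bead signal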
ABCB6 inh 2: inhibitors of human ABC transporter ABCB6 | Q9NP58 | K562-ABCB6 porphyrin accumulation, flow cytometry, 1 h; active compounds read low | fluorescence ratio to DMSO, % at 10 µM | actives 0.19% (n = 360,000) | AID 602162;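 active = fluorescence ratio to DMSO below 75%, the collection mean minus 3 SD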;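 note: signal is porphyrin accumulated inside mitochondria; lower ratio means ABCB6 inhibition with less porphyrin fluorescence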
Target sequence (Q9NP58 whole entry, looked up): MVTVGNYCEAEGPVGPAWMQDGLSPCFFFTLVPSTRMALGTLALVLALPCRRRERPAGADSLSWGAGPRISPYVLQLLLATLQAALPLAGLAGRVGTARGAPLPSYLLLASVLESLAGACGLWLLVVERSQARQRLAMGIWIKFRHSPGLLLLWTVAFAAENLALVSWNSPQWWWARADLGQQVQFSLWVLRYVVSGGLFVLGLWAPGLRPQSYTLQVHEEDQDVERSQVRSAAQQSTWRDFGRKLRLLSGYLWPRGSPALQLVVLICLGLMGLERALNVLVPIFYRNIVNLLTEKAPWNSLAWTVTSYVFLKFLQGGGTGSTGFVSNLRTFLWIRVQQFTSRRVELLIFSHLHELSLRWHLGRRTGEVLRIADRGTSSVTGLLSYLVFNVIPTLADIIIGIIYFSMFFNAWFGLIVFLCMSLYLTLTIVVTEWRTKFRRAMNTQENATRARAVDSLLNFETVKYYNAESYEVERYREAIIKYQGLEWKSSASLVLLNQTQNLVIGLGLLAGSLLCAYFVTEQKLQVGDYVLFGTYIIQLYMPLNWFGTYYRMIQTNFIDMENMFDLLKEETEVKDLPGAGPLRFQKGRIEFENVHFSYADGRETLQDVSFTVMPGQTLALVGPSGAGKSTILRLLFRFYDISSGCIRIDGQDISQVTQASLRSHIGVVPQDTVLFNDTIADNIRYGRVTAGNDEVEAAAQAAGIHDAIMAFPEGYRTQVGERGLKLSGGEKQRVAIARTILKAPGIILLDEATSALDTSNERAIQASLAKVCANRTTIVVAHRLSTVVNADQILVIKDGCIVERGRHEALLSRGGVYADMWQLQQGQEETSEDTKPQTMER
MEKK2mut PB1 HTS: signal of MEK5 binding to mutant human MEKK2 PB1 domain; bead flow cytometry, Alexa488-MEK5 binding to MEKK2 mutant; percent response, % at 10 µM; actives 0.35% (n = 290,000); in the data active = percent response above about 24%, passing the limit was not always enough
CRFR2-BP antag: CRF-BP/CRF-R2 complex antagonism. inhibition, % at 11.8 µM. actives 0.59% (n = 350,000). HEK293 CRF-R2/CRF-BP, CRF-induced calcium fluorescence;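 active = inhibition of the ligand-induced calcium signal above about 50% at the single tested concentration, limit read from the data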
MEKK2wt confirm: raises or lowers MEK5 binding to wildtype human MEKK2, retest; shares compounds with MEKK3 PB1 HTS; bead flow cytometry, Alexa488-MEK5 binding to MEKK2 WT; actives lie on both sides; binding response (% of control), % at 10 µM; actives 2.4% (n = 5,900); AID 1892; in the data active = binding response below about 16% or above about 210%; inactive = in between
MEKK2mut-MEK5: signal of MEK5 binding to mutant human MEKK2, retest. shares compounds with MEKK3 PB1 HTS. bead flow cytometry, Alexa488-MEK5 binding to MEKK2 mutant. percent response, % at 10 µM. actives 2% (n = 5,900); in the data active = percent response mostly above about 71%, no sharp cut-off; inactive = mostly below about 38%;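 note: higher means compound restores mutant binding toward wildtype level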
MEKK3-MEK5 inh: confirmation of inhibitors of MEK5 binding to human MEKK3 | shares compounds with MEKK3 PB1 HTS | bead flow cytometry, Alexa488-MEK5 binding to MEKK3; active compounds read low | binding response (% of control), % at 10 µM | actives 1.8% (n = 5,900) | AID 1894;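 active = binding response below 72% of control, or above a set upper limit, though filed actives all read lower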;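 note: lower values mean stronger disruption of MEK5 binding to MEKK3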
A number is an active result; n = inactive; x = no result shown; [ ] = dose if it differs, or a comment. Most compounds without a hit are left out; they make up all but 2.9% or so of the library.

SMILES | MEKK2 WT-MEK5 | CRFBP-R2 agonist | MEKK3 PB1 HTS | ABCB6 inh 2 | MEKK2mut PB1 HTS | CRFR2-BP antag | MEKK2wt confirm | MEKK2mut-MEK5 | MEKK3-MEK5 inh
Nc1ccc2nc(SCC(=O)Nc3ccc(N4CCOCC4)c(Cl)c3)sc2c1 | n | n | 135 | n | n | n | n | n | n
Cc1ccc(S(=O)(=O)n2ccc3c(OCCOCCSCC(NC(=O)OC(C)(C)C)C(=O)O)cccc32)cc1 (stereo not given) | n | n | n | n | n | n | x | x | x
CC12CCC(=O)N1C(C(=O)NCCc1ccc(S(N)(=O)=O)cc1)CS2 (stereo not given) | n | n | n | n | n | n | x | x | x
C#CCOCCOCCOCCNc1nc(N2CCN(C(=O)[C@H]([C@@H](C)CC)n3cc([C@@H](N)CC(C)C)nn3)CC2)nc(N2CCN(C(=O)[C@H](Cc3cc4ccccc4[nH]3)n3cc([C@@H](N)Cc4ccc(O)cc4)nn3)CC2)n1 | 270.0 | n | n | x | 128.0 | n | 226.0 | n | n
COc1cccc(C(=O)N2CCN(C(=O)C3CC3)CC2)c1 | n | n | n | n | n | n | x | x | x
CCN(CC(=O)NCc1ccc(Cl)cc1)C(=O)c1ccc(C#N)cc1 | n | n | n | n | n | n | x | x | x
CCOC(=O)Cn1nc(C)c(NC(=O)COc2cccc(Cl)c2)c1C | n | n | 132 | n | n | n | n | n | n
COc1cc(/C=N/NC(=O)CN(Cc2ccccc2)S(=O)(=O)c2ccc3c(c2)OCCO3)ccc1O | n | n | 136 | n | n | n | n | n | n
Cn1c(=O)cc(N2CCOCC2)[nH]c1=O | 70[inhibitor] | n | n | n | n | n | n | n | n
CCn1c(SCC(N)=O)nc2cc(S(=O)(=O)N3CCOCC3)ccc21 | n | n | n | n | n | n | x | x | x
CCC(C)c1ccc(S(=O)(=O)N2CCN(C(C)CC(=O)O)CC2)cc1 (stereo not given) | n | n | n | n | n | n | x | x | x
Cc1ccccc1-n1c(O)c(/C=N/N2CCCCC2c2cccnc2)c(=O)[nH]c1=O (stereo not given) | n | n | 173.0 | n | n | n | n | n | n
CC(C)c1ccc(NC(=O)CSc2ncccc2C(=O)Oc2cccc([N+](=O)[O-])c2)cc1 | n | n | 148 | n | n | n | n | n | n
Cc1cccc(C(O)c2ncc(-c3ccccc3Cl)[nH]2)c1C (stereo not given) | x | x | x | n | x | x | x | x | x
COc1ccc(C(=O)N2CCN(C)C(=O)[C@@H]2C)cc1OC1CCN(C(C)=O)CC1 | n | n | n | n | n | n | x | x | x
CCN(CC)C(=O)CSc1nnc(SC(C)C(=O)NC2CC2)s1 (stereo not given) | x | n | x | n | x | n | x | x | x
CCN(c1cccc(C)c1)S(=O)(=O)c1ccc2c(c1)CCN2C(C)=O | -1.0[inhibitor] | n | 1.0[inhibitor] | n | n | n | n | n | n
Cc1ccccc1OCc1nnc(SCC(=O)N2CCc3ccccc32)n1C | 2.0[inhibitor] | n | 2.0[inhibitor] | n | n | n | n | n | n
COc1cc(CNCCO)cc(Cl)c1OCc1ccc(Cl)cc1Cl | 161.0 | n | n | n | n | n | n | n | n
COc1ccc(SC[C@H](CC(C)C)N2CCN(C)CCC2=O)cc1 | 146.0 | n | 128.0 | n | n | n | n | n | n
CCC(C)N1C(=O)/C(=C/c2c(NCCCOC(C)C)nc3c(C)cccn3c2=O)SC1=S (stereo not given) | x | 59 | 32[inhibitor] | n | 123 | n | n | n | n
CC(=O)N1CCN(C(=O)COc2ccc3oc4c(c3c2)CCCC4)CC1 | x | n | x | n | x | n | x | x | x
Cn1c(C(=O)NCCCN2CCN(c3ccccc3F)CC2)cc2c(=O)[nH]c3ccccc3c21 | 148 | n | n | n | n | n | n | n | n
Cc1c(N2C(=O)C(=O)/C(=C(/O)c3ccc(Cl)cc3)C2c2ccccc2)c(=O)n(-c2ccccc2)n1C (stereo not given) | n | n | 135 | n | n | n | n | n | n

Screening data from PubChem.
